Screening data as filed in PubChem BioAssay.
NR3A LBD binder: NR3A (human) ligand-binding domain modulation; NR3A LBD differential scanning fluorimetry, Tm shift; 0% = protein alone, 100% = glycine-bound protein; Tm shift relative to glycine control, % at 25 µM; 340,000 compounds, 2.5% hits; AID 1259313;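 active means melting temperature shift of at least 10% of the positive control shift, at one fixed dose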
sPLA2-III inh: Blocks human group III sPLA2 activity; 370,000 compounds, 0.56% hits; QFRET BODIPY PC-A2 liposome hydrolysis, fluorescence; inhibition, % at 12.2 µM; Q9NZ20;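 active means inhibition above mean plus 3 SD of compounds lying within the high and low control bounds, cut at about 19% in these data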
FAS-TE inh: inhibitors of human fatty acid synthase thioesterase domain; P49327; 360,000 compounds, 0.67% hits; recombinant FAS-TE, OMFH fluorogenic substrate, fluorescence endpoint; inhibition, % at 15 µM;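 active means compounds whose normalised, plate-corrected inhibition of enzyme fluorescence in the single-dose primary screen is 50% or more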
Target sequence (P49327 whole entry, looked up, the tested form may be a part): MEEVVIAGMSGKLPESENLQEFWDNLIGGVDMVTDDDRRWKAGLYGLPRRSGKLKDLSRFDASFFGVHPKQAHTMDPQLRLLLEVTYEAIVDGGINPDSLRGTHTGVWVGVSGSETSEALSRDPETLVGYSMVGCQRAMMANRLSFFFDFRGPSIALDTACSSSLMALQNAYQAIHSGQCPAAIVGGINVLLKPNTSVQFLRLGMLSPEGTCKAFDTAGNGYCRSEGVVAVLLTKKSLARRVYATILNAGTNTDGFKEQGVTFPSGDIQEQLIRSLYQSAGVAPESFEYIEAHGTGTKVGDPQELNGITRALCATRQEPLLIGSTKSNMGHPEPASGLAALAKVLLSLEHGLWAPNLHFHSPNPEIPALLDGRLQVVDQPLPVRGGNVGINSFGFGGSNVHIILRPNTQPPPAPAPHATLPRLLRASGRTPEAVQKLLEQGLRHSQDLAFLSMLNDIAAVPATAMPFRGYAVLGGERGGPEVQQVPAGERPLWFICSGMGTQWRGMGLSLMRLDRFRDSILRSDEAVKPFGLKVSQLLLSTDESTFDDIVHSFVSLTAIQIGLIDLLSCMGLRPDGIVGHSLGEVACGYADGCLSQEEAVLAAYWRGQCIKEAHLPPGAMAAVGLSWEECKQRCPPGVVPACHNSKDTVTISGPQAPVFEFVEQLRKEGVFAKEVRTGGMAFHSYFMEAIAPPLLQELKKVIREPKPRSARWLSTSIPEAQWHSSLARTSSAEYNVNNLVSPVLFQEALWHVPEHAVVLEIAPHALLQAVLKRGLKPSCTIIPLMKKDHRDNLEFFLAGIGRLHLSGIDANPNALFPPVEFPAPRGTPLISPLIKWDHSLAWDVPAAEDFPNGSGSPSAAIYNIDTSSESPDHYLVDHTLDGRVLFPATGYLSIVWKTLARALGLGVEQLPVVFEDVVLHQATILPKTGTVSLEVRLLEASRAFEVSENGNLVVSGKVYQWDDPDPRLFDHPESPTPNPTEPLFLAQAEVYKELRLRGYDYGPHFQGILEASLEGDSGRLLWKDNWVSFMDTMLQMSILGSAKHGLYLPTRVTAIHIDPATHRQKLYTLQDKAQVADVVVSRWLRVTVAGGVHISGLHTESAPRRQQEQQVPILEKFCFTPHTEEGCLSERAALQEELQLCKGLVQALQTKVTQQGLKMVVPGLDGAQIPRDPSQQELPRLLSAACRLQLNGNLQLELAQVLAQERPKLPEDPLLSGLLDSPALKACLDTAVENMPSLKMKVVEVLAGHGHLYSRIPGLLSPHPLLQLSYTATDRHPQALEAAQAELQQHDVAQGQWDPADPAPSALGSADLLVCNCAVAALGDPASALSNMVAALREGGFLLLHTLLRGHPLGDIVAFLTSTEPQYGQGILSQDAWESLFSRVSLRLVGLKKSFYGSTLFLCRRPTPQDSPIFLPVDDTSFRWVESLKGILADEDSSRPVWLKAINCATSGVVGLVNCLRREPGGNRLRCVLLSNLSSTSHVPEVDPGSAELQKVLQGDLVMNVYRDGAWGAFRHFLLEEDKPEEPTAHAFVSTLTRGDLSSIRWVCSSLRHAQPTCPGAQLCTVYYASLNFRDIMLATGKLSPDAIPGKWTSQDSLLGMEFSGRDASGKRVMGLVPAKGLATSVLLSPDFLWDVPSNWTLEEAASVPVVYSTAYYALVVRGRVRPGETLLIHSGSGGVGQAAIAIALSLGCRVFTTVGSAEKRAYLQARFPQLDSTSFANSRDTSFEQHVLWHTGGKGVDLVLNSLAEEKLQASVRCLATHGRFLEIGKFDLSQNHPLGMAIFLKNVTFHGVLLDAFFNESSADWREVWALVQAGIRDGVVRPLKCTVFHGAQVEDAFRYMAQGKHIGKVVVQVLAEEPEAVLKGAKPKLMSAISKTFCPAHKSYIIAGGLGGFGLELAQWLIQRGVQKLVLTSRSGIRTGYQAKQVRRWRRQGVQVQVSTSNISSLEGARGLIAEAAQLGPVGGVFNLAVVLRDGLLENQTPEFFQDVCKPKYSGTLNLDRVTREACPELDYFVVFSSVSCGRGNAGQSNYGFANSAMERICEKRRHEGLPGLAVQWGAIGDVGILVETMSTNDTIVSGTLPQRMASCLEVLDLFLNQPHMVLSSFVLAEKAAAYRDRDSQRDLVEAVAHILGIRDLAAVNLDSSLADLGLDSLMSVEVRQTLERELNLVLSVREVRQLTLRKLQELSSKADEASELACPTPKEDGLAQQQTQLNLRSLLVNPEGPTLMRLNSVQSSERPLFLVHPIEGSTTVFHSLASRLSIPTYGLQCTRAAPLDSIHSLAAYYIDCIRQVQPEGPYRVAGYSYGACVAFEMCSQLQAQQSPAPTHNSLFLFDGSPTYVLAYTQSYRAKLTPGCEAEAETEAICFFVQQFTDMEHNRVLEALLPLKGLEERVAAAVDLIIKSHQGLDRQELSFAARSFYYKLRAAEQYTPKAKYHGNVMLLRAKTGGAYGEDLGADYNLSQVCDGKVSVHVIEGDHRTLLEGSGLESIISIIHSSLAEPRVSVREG
ADAM10 inh: inhibitors of human ADAM10. O14672. recombinant ADAM10, EDANS/DABCYL FRET peptide cleavage, 3 h. inhibition, % at 7 µM. 370,000 compounds, 0.62% hits;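 active means inhibition above a per-campaign cutoff equal to the mean of compounds falling between control-based bounds plus 3 SD, cut at about 20% in these data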
ADAM17 inh: ADAM17 inhibition, QFRET primary screen; P78536; recombinant ADAM17, EDANS/DABCYL FRET peptide cleavage; inhibition, % at 6.95 µM; 370,000 compounds, 0.83% hits; AID 720648;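 active means inhibition above the mean of compounds lying between control limits plus 3 SD, set per campaign, cut at about 8.5% in these data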
Numbers stand for hits; - = inactive; . = no result given. This is a sample that favours compounds with a hit; in the whole collection about 4.3% have one here.

SMILES	NR3A LBD binder	sPLA2-III inh	FAS-TE inh	ADAM10 inh	ADAM17 inh
CC1=NN(c2ccc(Cl)cc2)C(=O)/C1=C\c1cccn1-c1ccc(S(N)(=O)=O)cc1	22	-	-	-	-
CSC1=N/C(=C\c2ccccc2F)C(=O)S1	15.7	-	-	-	-
O=C(Nc1c(-c2ccccc2)nc2ncccn12)c1ccc(F)cc1	.	-	.	-	-
O=C1NC(=S)N/C1=C/c1cccc([N+](=O)[O-])c1	-	-	-	-	-
CC(C)(C=O)C1=CC(=O)c2ccccc2C1=O	11	-	-	-	-
CCN1C(=O)[C@H]2[C@@H](c3ccc(-c4ccc5c(c4)OCO5)c(OC)c3)N[C@@](CC(C)C)(C(=O)OC)[C@H]2C1=O	-	-	-	-	-
C#CCNC(=O)C[C@H]1C[C@@]2(C(=O)OC)C(=C[C@H](C3CCCC3)O[C@@H]2C)N(Cc2ccc(Cl)cc2Cl)C1=O	.	-	.	-	-
Cc1ccc2[nH]c3nc(N/N=C/c4cccc(O)c4)nnc3c2c1	10.3	-	-	-	-
Cc1ccc2nc(-c3ccc(NC(=O)c4ccco4)cc3)[nH]c2c1	31	.	-	.	.
O=C(N/N=C/c1cccc(O)c1)c1ccc(COc2ccccc2Br)cc1	35.0	-	-	-	-
Cc1ccccc1N/N=C/c1sc(=O)n(Cc2cccc(C(=O)O)c2)c1Cl	-	-	-	-	-
O=C(Nc1cccc(O)c1)c1ccc(NC(=O)c2cccs2)cc1	37	-	-	-	-
O=C(/C=C/c1cccs1)Nc1ccc([N+](=O)[O-])cc1	26	-	-	-	-
O=C(N/N=C/c1ccc(OC(=O)c2ccco2)cc1)c1ccccn1	14	-	-	-	-
Cc1ccccc1-c1cccc2c3c([nH]c12)[C@@H]1C[C@H]2[C@@H](CN1CC3)[C@H](C)ON2C	.	-	.	-	-
Cc1ccc(CNC(=O)C(=O)NCC2OCCN2C(=O)c2cccs2)cc1 (configuration not stated)	15	-	-	-	-
O=C(CNC(=S)N(Cc1ccccc1F)C1CCCCC1)NC1CC1	11	-	-	-	-
Cc1ccc(OCC(=O)Nc2ccc(NC(=O)c3ccco3)cc2)c(C)c1	29	-	-	-	-
COC(=O)c1ccc2nc(Nc3nc4ccc(F)cc4s3)sc2c1	12	-	-	-	-
COc1ccc(C(=O)O/N=C(\N)c2ccc(Br)cc2)cc1	20.0	-	-	-	-
Cc1ccc(-n2c(SCC(=O)Nc3ccc(N4CCOCC4)cc3)nc3ccccc3c2=O)cc1	-	-	-	-	-
O=C(CSc1nc(-c2cccs2)cc(C(F)(F)F)n1)Nc1cc(OCC(F)(F)C(F)F)cc([N+](=O)[O-])c1	10	-	-	-	-
CCOc1ccc(-n2c(SCC(=O)Nc3ccc(S(=O)(=O)Nc4cc(C)nc(C)n4)cc3)nnc2-c2ccc(OC)cc2)cc1	.	-	.	-	-
COC1=C[C@H](C(=O)NCc2ccccc2)[C@H](C)[C@@H](c2ccccc2)CC1=O	.	-	.	-	-
N/C(=N\OC(=O)c1ccc2ccccc2c1)c1cccc([N+](=O)[O-])c1	35.0	-	-	-	-
SMILES	NR3A LBD binder	sPLA2-III inh	FAS-TE inh	ADAM10 inh	ADAM17 inh
Oc1ccc(-c2csc(-c3c[nH]c4ccccc34)n2)c(O)c1	34	-	-	-	-
COC[C@H]1CCCN1c1cccc2c1S(=O)(=O)N(C1CC1)CCCO2	.	-	.	-	-
O=C(Nc1ccc(Nc2ccccc2)cc1)c1ccc(Cl)cc1	31.9	-	-	-	-
Cn1c(N/N=C/c2cccs2)cc(=O)n(C)c1=O	-	-	-	-	-
Cc1ccc(S(=O)(=O)N2CCOC2CNC(=O)C(=O)NCc2ccc(Cl)cc2)cc1 (configuration not stated)	13	-	-	-	-
CCOC(=O)CC[C@@H]1CC[C@]2(CCCN(C(=O)c3ccc4ccccc4n3)C2)O1	.	-	.	-	-
Cc1nn(Cc2ccc(C(=O)Nc3nc4c(C)cccc4s3)o2)c(C)c1Br	-	-	-	-	-
CCOC(=O)c1c(C)[nH]c(C)c1C(=O)CSc1nc2ccccc2c(=O)n1-c1ccccc1C	-	-	-	-	-
O=C(COc1ccccc1[N+](=O)[O-])NCCC1=CCCCC1	11	-	-	-	-
O=S1(=O)CCC(N(N=Cc2ccco2)c2ccccc2)C1 (configuration not stated)	.	-	.	-	-
O=[N+]([O-])c1cc(Br)cc(/C=N/n2cnnc2)c1O	-	-	-	-	-
COc1cc(C)ccc1C(=O)N1CCC(Oc2cccnc2)CC1	.	-	.	-	-
O=C(NNC(=O)c1ccc(NC(=O)c2ccccc2)cc1)c1ccccc1	-	-	-	-	-
N#Cc1ccccc1NC(=O)c1ccccc1OCC(=O)Nc1ccc2c(c1)oc1ccccc12	23	-	-	-	-
O=C1CC(c2ccccc2)CN1C(=O)c1ccccc1 (configuration not stated)	13	-	-	-	-
COc1ccc(C2CC(c3cccc(C(F)(F)F)c3)=NN2c2ccc(S(N)(=O)=O)cc2)cc1 (configuration not stated)	28.4	-	-	-	-
Nc1ccc(Cn2ccc3c4c(N)nc(N)nc4ccc32)cc1	-	22	-	-	-
Cc1cc(N2CCCCC2)n2ncc(-c3ccccc3)c2n1	-	-	-	-	-
COc1cc2c(cc1OC)C(C(=O)O)C(c1ccc3c(c1)OCO3)N(C)C2=O (configuration not stated)	.	-	.	-	-
CCc1ccc2c(c1)C(=O)c1ccccc1C2=O	17.6	-	-	-	-
C[C@H](O)[C@@H]1CN2CCc3ccc(-c4ccc5c(c4)OCO5)cc3[C@@H]2C[C@@H]1N(C)C(=O)Nc1ccccc1	.	-	.	-	-
FC(F)(F)Oc1cccc(Cn2ccc3ccc(-c4ccc5ccn(Cc6cccc(OC(F)(F)F)c6)c5c4)cc32)c1	.	-	.	-	-
C=CCN1C(=O)[C@@H]2Cc3c([nH]c4ccccc34)C(c3ccc(O)cc3)N2C1=S (some centres not stated)	21	.	-	.	.
O=C1CC(N(Cc2ccc3c(c2)OCO3)C(=O)Nc2ccc(F)cc2)C(=O)N1c1ccccc1 (configuration not stated)	26.7	-	-	-	-
CCn1c(CNc2ccc(Cl)cc2)nnc1SCC(=O)NCc1ccccc1	-	-	-	-	-
SMILES	NR3A LBD binder	sPLA2-III inh	FAS-TE inh	ADAM10 inh	ADAM17 inh
O=C(Nc1ccc(S(=O)(=O)N2CCCC2)cc1)c1cccc(OC(F)F)c1	19	-	-	-	-
CC1=C2NC(N)=[N+](Cc3ccc4c(c3)OCO4)CC2NOC1 (configuration not stated)	.	-	.	-	-
CC(=O)Nc1ccc(S(=O)(=O)Nc2nc3ccccc3nc2Nc2ccc(C(=O)O)c(O)c2)cc1	24	-	-	-	-
Cc1ccc2c(Cl)cc(Cl)c(OCC(=O)Nc3cccc(S(=O)(=O)N(C)C)c3)c2n1	-	-	-	-	-
COc1cccc(NC(=S)NC(C)c2ccc(OC)c(OC)c2)c1 (configuration not stated)	-	-	-	-	-
O=C(NC1CCCCN(Cc2cccc(Cl)c2)C1=O)c1ccc(Cl)cc1Cl (configuration not stated)	.	-	.	-	-
COc1ccc(C(=O)Nc2ccc(NC(=O)c3ccco3)cc2)cc1	16	-	-	-	-
O=C(NNC(=O)c1cc(Br)ccc1O)c1csc(N2CCOCC2)n1	-	.	-	.	.
Oc1cccc(C2c3[nH]c4ccccc4c3CCN2Cc2ccoc2)c1 (configuration not stated)	-	-	-	-	-
